# Unmarked numbers belong to inactive results. Records with an inconclusive call do not appear. Entries that show only a call come without a potency. Calls of active or inactive are those of the source. Unless noted, the call rests on the fitted dose curve; in most records, active means well fitted curve in the direction sought with a large enough effect in the repeat runs; inconclusive means weak or mixed curves; inactive means no such curve, though single readings can be large; an effect the other way counts as inactive or inconclusive.
# What was measured:
# [1] = qHTS assay to identify small molecule agonists of the hypoxia (HIF-1) signaling pathway (AID 1224846; active means well fitted activation curve with a large enough effect in the signal ratio in the repeat runs, not every such curve was filed as active; the % refers to the signal ratio)
# Summary of the method: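 Steps: seed ME-180 HRE-bla cells (2,000/well, 0.5% dialyzed FBS); incubate 5 hrs at 37C; pin-transfer compounds or DMSO; incubate 17 hrs; add LiveBLAzer B/G substrate CCF4-AM; measure reporter activation by FRET.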
# [2] = qHTS assay to identify small molecule agonists of H2AX - cell viability counter screen (AID 1224847; calls by dose curve; further: top concentration of the series differs between compounds; nearly all actives have a fitted effect of over 30% in size)
# Summary of the method: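 Wild-type CHO-K1 cells (10% FBS medium) were plated overnight at 37C, exposed to compounds at 15 concentrations for 3 hr at 37C (0.76% DMSO final), and viability was read as CellTiter-Glo luminescence after 30 min at room temperature.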
# [3] = qHTS assay to identify small molecule antagonists of the estrogen related receptor (ERR) signaling pathway from Tox21 library (AID 1224848); further: nearly all actives have a fitted effect of over 50% in size; further: potency means the concentration at half of the fitted maximal effect
# Summary of the method: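 Luminescent reporter read-out (ONE-Glo) from NTP's ERR cell line after 18 h treatment at 37 C with DMSO-dissolved Tox21 compounds; cells pre-plated 6 h beforehand at 2,000 per well.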
# [4] = qHTS assay to identify small molecule agonists of the estrogen related receptor (ERR) signaling pathway from Tox21 library (AID 1224849; calls by dose curve; further: nearly all actives have a fitted effect of over 15% in size)
# Summary of the method: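 Agonist signal is luciferase luminescence from an ERR reporter cell line treated 18 h at 37 C with DMSO-dissolved compounds, read 30 min after ONE-Glo addition at room temperature.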
# [5] = qHTS RealTime-Glo MT Cell Viability Assay in HepG2 cells - 24 hour (AID 1224867); further: nearly all actives have a fitted effect of over 50% in size
# Summary of the method: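 HepG2 cells were seeded at 600 cells/well together with NanoLuc luciferase and a cell-permeant prosubstrate, preincubated 5 h at 37 C/5% CO2, then pin-dosed with compounds in DMSO. Nonlytic luminescence from viable cells was read at each time point.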
# [6] = qHTS RealTime-Glo MT Cell Viability Assay in HEK293 cells - 32 hour (AID 1224868); further: nearly all actives have a fitted effect of over 50% in size; further: potency means the concentration at half of the fitted maximal effect; on activity change, negative = cytotoxic: top concentration of the series differs between compounds
# Summary of the method: (§1)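 HEK293 cells were seeded at 600 cells/well together with NanoLuc luciferase and cell-permeant prosubstrate, preincubated 5 h at 37 C/5% CO2, then given compound in DMSO by pintool. Luminescence from viable-cell prosubstrate reduction was read repeatedly over 40 h.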
# [7] = A CellTox Green Cytotoxicity Assay to monitor cytotoxicity in HEK293 cells - 0 hour (AID 1224869); further: nearly all actives have a fitted effect of over 50% in size
# Summary of the method: (§2)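 Cytotoxicity was tracked continuously in HEK293 cells by a DNA-binding dye excluded from viable cells. Compounds were transferred in DMSO 5 h after seeding; fluorescence was recorded at intervals up to 40 h.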
# [8] = qHTS RealTime-Glo MT Cell Viability Assay in HepG2 cells - 40 hour (AID 1224870); further: nearly all actives have a fitted effect of over 50% in size
# Summary of the method: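 HepG2 cells (600/well) mixed with RealTime-Glo MT reagent, settled 5 h at 37 C/5% CO2 before compound addition. Nonlytic NanoLuc luminescence from viable-cell prosubstrate reduction read repeatedly during 40 h treatment at 37 C.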
# [9] = A CellTox Green Cytotoxicity Assay to monitor cytotoxicity in HEK293 cells - 40 hour (AID 1224871); further: nearly all actives have a fitted effect of over 45% in size; further: potency means the concentration at half of the fitted maximal effect
# Summary of the method: as §2
# [10] = qHTS RealTime-Glo MT Cell Viability Assay in HEK293 cells - 16 hour (AID 1224872); further: nearly all actives have a fitted effect of over 50% in size; further: potency means the concentration at half of the fitted maximal effect; on activity change, negative = cytotoxicity: top concentration of the series differs between compounds
# Summary of the method: as §1
SMILES,outcome [1],outcome [2],Potency [3],outcome [4],outcome [5],Potency [6],outcome [7],Potency [8],Potency [9],Potency [10],activation [1],"activity change, negative = cytotoxicity [2]","activity, negative = inhibition [3]","activity change, positive = activation [4]","activity change, negative = cytotoxicity [5]","activity change, negative = cytotoxic [6]",cytotoxicity [7],cytotoxicity increase [9],"activity change, negative = cytotoxicity [10]"
CC(C)c1ccc2ncccc2c1,inactive,inactive,inactive,inactive,inactive,inactive,inactive,inactive,inactive,inactive,,,,,,,,,
CN(C)CCCCCCN(C)C,inactive,inactive,inactive,inactive,inactive,inactive,inactive,inactive,inactive,inactive,,,,,,,,,
CCOC(=O)CCC(=O)OCC,inactive,inactive,inactive,inactive,inactive,inactive,inactive,inactive,inactive,inactive,,,,,,,,,
CC(=O)Oc1cccc(C)c1,inactive,inactive,inactive,inactive,inactive,inactive,inactive,inactive,inactive,inactive,,,,,,,,,
Clc1cc(Cl)cc(Cl)c1,inactive,inactive,inactive,inactive,inactive,inactive,inactive,inactive,inactive,inactive,,,,,,,,,
CCN1C=CN(C)C1C (stereo not given),inactive,inactive,inactive,inactive,inactive,inactive,,inactive,inactive,inactive,,,,,,,,,
COCCOC[C@H](CC1(C(=O)NC2CCC(C(=O)O)CC2)CCCC1)C(=O)Oc1ccc2c(c1)CCC2 (stereo not given in full),inactive,inactive,inactive,inactive,inactive,inactive,inactive,inactive,inactive,inactive,,,,,,,,,
O=S(=O)(O)c1cccc(S(=O)(=O)O)c1,inactive,inactive,inactive,inactive,inactive,inactive,inactive,inactive,inactive,inactive,,,,,,,,,
O=C(CO)[C@@H](O)[C@H](O)[C@H](O)CO,inactive,inactive,inactive,inactive,inactive,inactive,inactive,inactive,inactive,inactive,,,,,,,,,
CCN(Cc1ccccc1)c1ccccc1,inactive,inactive,30.3 µM (active),inactive,inactive,19.3 µM (active),inactive,inactive,43.1 µM (active),19.3 µM (active),,,,,,,,,
C[N+]1(CC2COC(c3ccccc3)(c3ccccc3)O2)CCCCC1 (stereo not given),,,,,,,,,,,0.207% [at 15.8 µM],-1.84% [at 31.6 µM],4.63% [at 19 µM],2.6% [at 19 µM],-0.511% [at 15.8 µM],-5.88% [at 15.8 µM],-9.06% [at 15.8 µM],-8.19% [at 15.8 µM],-1.95% [at 15.8 µM]
CCCCCCCCCC[N+](C)(C)[O-],inactive,inactive,inactive,inactive,inactive,inactive,inactive,inactive,inactive,inactive,,,,,,,,,
O=C(CO)[C@@H](O)[C@H](O)[C@@H](O)CO,inactive,inactive,inactive,inactive,inactive,inactive,inactive,inactive,inactive,inactive,,,,,,,,,
OCCCCCO,inactive,inactive,inactive,inactive,inactive,inactive,inactive,inactive,inactive,inactive,,,,,,,,,
CCCCOCCOC(=O)CCCCCCCCC(=O)OCCOCCCC,inactive,inactive,inactive,inactive,inactive,inactive,inactive,inactive,inactive,inactive,,,,,,,,,
C=C(C)C(=O)OCC(O)CO (stereo not given),inactive,inactive,inactive,inactive,inactive,inactive,inactive,inactive,inactive,inactive,,,,,,,,,
CCOc1ccccc1OCC,inactive,inactive,inactive,inactive,inactive,inactive,inactive,inactive,inactive,inactive,,,,,,,,,
O=C1NC(=O)C2CC=CCC12 (stereo not given),inactive,inactive,inactive,inactive,inactive,inactive,inactive,inactive,inactive,inactive,,,,,,,,,
C=C(C)C(=O)OCC1CCCO1 (stereo not given),inactive,inactive,,,inactive,inactive,inactive,inactive,inactive,inactive,,,,,,,,,
CO[C@@]1(NC(=O)CSC[C@@H](N)C(=O)O)C(=O)N2C(C(=O)O)=C(CSc3nnnn3C)CS[C@@H]21,inactive,inactive,inactive,inactive,,inactive,inactive,inactive,inactive,inactive,,,,,,,,,
